Data on 1 compound can be found in PubChem BioAssay AID1117283 (Broad Institute, 2014).

Entries with a potency or affinity are not part of this list. Activity calls are given as the source filed them.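 How the source made its calls: active means fluorescent signal decreased by at least 40%; inconclusive means no clear call, values can overlap the other calls; inactive means the rest, including activity opposite to the expected direction.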

This test can be described thus: inhibition of fibronectin matrix deposition – AH1F cells, Alexa488-fibronectin fluorescence, cherry-pick, set 2, dose response (AID 1117283).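 Further: AH1F fibroblasts given Alexa488-labelled fibronectin at 24 nM final.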

As to `C=C1C(=O)O[C@@H]2C[C@@H](C)[C@@H]3C=CC(=O)[C@@]3(C)[C@@H](O)[C@H]12`, the compound was called inactive.
